Results: PubChem BioAssay (EPA / NIEHS)
Where “and” joins values, the source holds several entries; their conditions need not be identical. Equal entries are not always repeated. Inconclusive results are not listed. Calls of active or inactive are those of the source. How the source made its calls: active means hit-call score of the fitted dose curve at least 0.9, where 1 is the maximum; inconclusive means response in the unintended direction; inactive means score below 0.9.

Legend:
[1] = target: rat Constitutive Nitric Oxide Synthase (CNOS), Nos1 (gene 24598) (UniProt P29476); assay: NVS_ENZ_rCNOS: NovaScreen (NVS) Enzymatic Assay for rat Constitutive Nitric Oxide Synthase (CNOS) (AID 2283236)
Summary of the method: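 Enzyme activity in rat brain membrane preparation, read 1 h after dosing by filter-based radiometric scintillation counting. Primary screen in duplicate at 25 uM; actives (e.g., ≥30% inhibition) then run in concentration-response up to 50 uM.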

[2] = target: bovine Dopamine Receptor (DR), Non-selective Binding, DRD1 (gene 281125) (UniProt Q95136); assay: NVS_GPCR_bDR_NonSelective: NovaScreen (NVS) G Protein-Coupled Receptor Assay for bovine Dopamine Receptor (DR), Non-selective Binding (AID 2283241)
Summary of the method: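 Bovine striatal membranes; radioligand displacement read by filtration and scintillation counting 1 h after dosing, loss of signal vs DMSO. Screened in duplicate at 25 uM, then concentration-response for hits.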

[3] = target: Adenosine receptor A1 (Bos taurus) (UniProt P28190); assay: NVS_GPCR_bAdoR_NonSelective: NovaScreen (NVS) G Protein-Coupled Receptor Assay for bovine Adenosine Receptor (AdoR), Non-selective Binding (AID 2283244)
Summary of the method: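 Bovine striatal membranes, radioligand displacement binding, 1 h after dosing, filter-based scintillation counting. Screened in duplicate at 25 uM, then concentration-response up to 50 uM; loss of specific binding relative to DMSO.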

[4] = NVS_GPCR_bNPY_NonSelective: NovaScreen (NVS) G Protein-Coupled Receptor Assay for bovine Neuropeptide Y (NPY) Receptor, Non-selective Binding (AID 2283245)
Summary of the method: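 Bovine hippocampal membranes incubated 1 hour with radioligand and test chemical. Bound ligand measured by filter-based scintillation counting. Single-concentration screen at 25 uM in duplicate, then concentration-response up to 50 uM.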

[5] = target: human Serotonin, 5-Hydroxytryptamine Receptor 2A (5HT2A), HTR2A (gene 3356) (UniProt P28223); assay: NVS_GPCR_h5HT2A: NovaScreen (NVS) G Protein-Coupled Receptor Assay for human Serotonin, 5-Hydroxytryptamine Receptor 2A (5HT2A) (AID 2283249)
Summary of the method: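 Human cortex membranes, cell-free radioligand binding; filter-based scintillation read 1.5 h after dosing. Duplicate screen at 25 uM first; displacement of specific binding (loss of signal) versus DMSO.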

[6] = tested on: guinea pig Muscarinic, Peripheral (Mperiperal) Receptor, Non-selective Binding, gene 100379235; assay: NVS_GPCR_gMPeripheral_NonSelective: NovaScreen (NVS) G Protein-Coupled Receptor Assay for guinea pig Muscarinic, Peripheral (Mperiperal) Receptor, Non-selective Binding (AID 2283250)
Summary of the method: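 Guinea pig bladder membranes, radioligand binding read 1 h after dosing by filter scintillation counting; loss of signal vs DMSO. Primary duplicate screen at 25 uM, then concentration-response up to 50 uM.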

[7] = target: human Serotonin, 5-Hydroxytryptamine Receptor 5A (5HT5A), HTR5A (gene 3361) (UniProt P47898); assay: NVS_GPCR_h5HT5A: NovaScreen (NVS) G Protein-Coupled Receptor Assay for human Serotonin, 5-Hydroxytryptamine Receptor 5A (5HT5A) (AID 2283251)
Summary of the method: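 Cell-free radioligand displacement binding on HEK293-derived membrane protein, 1 h incubation, filter-based scintillation counting. Primary screen in duplicate at 25 uM, actives followed in concentration series; loss of signal fitted versus DMSO.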

[8] = target: guinea pig Opioid, Kappa 1 Receptor (OpiateK), OPRK1 (gene 100135587) (UniProt P41144); assay: NVS_GPCR_gOpiateK: NovaScreen (NVS) G Protein-Coupled Receptor Assay for guinea pig Opioid, Kappa 1 Receptor (OpiateK) (AID 2283252);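 further: radioligand displacement from kappa opioid receptor in guinea pig cerebellar membranes; active means reduced radioligand binding relative to DMSO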
Summary of the method: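 Guinea pig cerebellar membranes were incubated with a radioligand for 2 h after compound addition; bound radioactivity was read by filter-based scintillation counting. Loss of specific binding relative to DMSO baseline defined activity; primary screen at 25 uM in duplicate.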

[9] = target: human Serotonin, 5-Hydroxytryptamine Receptor 6 (5HT6), HTR6 (gene 3362) (UniProt P50406); assay: NVS_GPCR_h5HT6: NovaScreen (NVS) G Protein-Coupled Receptor Assay for human Serotonin, 5-Hydroxytryptamine Receptor 6 (5HT6) (AID 2283253)
Summary of the method: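 Radioligand binding to 5HT6 in HEK293-derived membranes, cell-free, 1 h after dosing; bound ligand measured by filter-based scintillation counting. Primary screen in duplicate at 25 uM; actives retested in concentration series.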

[10] = target: human Adenosine A1 Receptor (AdoRA1), ADORA1 (gene 134) (UniProt P30542); assay: NVS_GPCR_hAdoRA1: NovaScreen (NVS) G Protein-Coupled Receptor Assay for human Adenosine A1 Receptor (AdoRA1) (AID 2283254)
Summary of the method: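 Hum. cortical membranes + radioligand, cmpd 1 h; filtration, scintillation count. Readout = decrease vs DMSO. Primary 25 uM dup; hits → conc. series.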

[11] = target: human Adenosine A2a Receptor (AdoRA2a), ADORA2A (gene 135) (UniProt P29274); assay: NVS_GPCR_hAdoRA2a: NovaScreen (NVS) G Protein-Coupled Receptor Assay for human Adenosine A2a Receptor (AdoRA2a) (AID 2283256)
Summary of the method: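 Radioligand displacement on HEK293-derived membrane protein, cell-free; filter-based scintillation counting 1.5 hours after dosing, loss of signal vs DMSO. Single-point duplicate screen at 25 uM, actives retested in concentration series.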

[12] = target: rat Catechol-O-Methyl Transferase (COMT), Comt (gene 24267) (UniProt P22734); assay: NVS_ENZ_rCOMT: NovaScreen (NVS) Enzymatic Assay for rat Catechol-O-Methyl Transferase (COMT) (AID 2283235)
Summary of the method: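 Cell-free enzyme activity with protein extracted from rat dorsal striatum, measured by HPLC with absorbance detection. Compounds screened at 25 uM in duplicate; actives then run in concentration-response up to 50 uM, loss of signal versus DMSO.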

[13] = tested on: bovine Angiotensin II Receptor Type 2 (AT2), gene 407157; assay: NVS_GPCR_bAT2: NovaScreen (NVS) G Protein-Coupled Receptor Assay for bovine Angiotensin II Receptor Type 2 (AT2) (AID 2283240)
Summary of the method: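 Radioligand displacement on bovine cerebellar membranes, 1 hour incubation, filter-based scintillation counting; loss of signal vs DMSO. Duplicate single-point screen at 25 uM, then concentration-response to 50 uM maximum.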

[14] = target: sheep Cyclooxygenase-1 (Cox1), PTGS1 (gene 443551) (UniProt P05979); assay: NVS_ENZ_oCOX1: NovaScreen (NVS) Enzymatic Assay for sheep Cyclooxygenase-1 (Cox1) (AID 2283239);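 further: actives reduce cyclooxygenase activity so potencies are for inhibitors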
Summary of the method: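 Absorbance read-out of cyclooxygenase activity in a cell-free preparation from sheep seminal vesicles, taken 0.66 hour after dosing. Initial testing was in duplicate at 25 uM, and confirmatory testing was run in concentration series.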

[15] = tested on: guinea pig Leukotriene B4 Receptor (LTB4), gene 100379538; assay: NVS_GPCR_gLTB4: NovaScreen (NVS) G Protein-Coupled Receptor Assay for guinea pig Leukotriene B4 Receptor (LTB4) (AID 2283247)
Summary of the method: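 Radioligand displacement on guinea pig spleen membranes, filter-based scintillation counting 2 h after dosing. Primary duplicate single point at 25 uM; hits over threshold (e.g. 30% inhibition) run in concentration-response up to 50 uM, DMSO baseline.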

[16] = target: guinea pig Leukotriene D4 Receptor (LTD4), CYSLTR1 (gene 100135514) (UniProt Q2NNR5); assay: NVS_GPCR_gLTD4: NovaScreen (NVS) G Protein-Coupled Receptor Assay for guinea pig Leukotriene D4 Receptor (LTD4) (AID 2283248)
Summary of the method: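 Radioligand displacement on guinea pig lung membranes, 1 h incubation, filtration and scintillation counting; DMSO as negative control. Duplicate 25 uM primary screen, then singleton concentration-response up to 50 uM.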

[17] = tested on: bovine Histamine 1 Receptor (H1), gene 281231; assay: NVS_GPCR_bH1: NovaScreen (NVS) G Protein-Coupled Receptor Assay for bovine Histamine 1 Receptor (H1) (AID 2283246)
Summary of the method: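 Radioligand displacement on bovine cerebellar membranes, 1 h after dosing, filter-based scintillation read-out; loss of signal vs DMSO. Duplicate single-concentration screen at 25 uM, then concentration-response up to 50 uM for hits.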

Sequence of human Serotonin, 5-Hydroxytryptamine Receptor 6 (5HT6), HTR6 (gene 3362) (P50406 whole entry, looked up): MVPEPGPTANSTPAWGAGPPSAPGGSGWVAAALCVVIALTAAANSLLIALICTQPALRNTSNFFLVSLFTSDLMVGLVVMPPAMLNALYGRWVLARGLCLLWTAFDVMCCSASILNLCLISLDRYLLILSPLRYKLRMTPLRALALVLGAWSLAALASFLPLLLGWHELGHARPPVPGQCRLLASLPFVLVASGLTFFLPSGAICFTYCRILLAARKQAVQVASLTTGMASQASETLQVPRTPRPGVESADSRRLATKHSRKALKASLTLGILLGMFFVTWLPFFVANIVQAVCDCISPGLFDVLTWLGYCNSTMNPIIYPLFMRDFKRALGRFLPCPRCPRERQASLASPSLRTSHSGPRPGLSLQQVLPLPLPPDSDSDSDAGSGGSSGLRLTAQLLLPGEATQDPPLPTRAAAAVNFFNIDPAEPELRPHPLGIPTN
Sequence of sheep Cyclooxygenase-1 (Cox1), PTGS1 (gene 443551) (P05979 whole entry, looked up): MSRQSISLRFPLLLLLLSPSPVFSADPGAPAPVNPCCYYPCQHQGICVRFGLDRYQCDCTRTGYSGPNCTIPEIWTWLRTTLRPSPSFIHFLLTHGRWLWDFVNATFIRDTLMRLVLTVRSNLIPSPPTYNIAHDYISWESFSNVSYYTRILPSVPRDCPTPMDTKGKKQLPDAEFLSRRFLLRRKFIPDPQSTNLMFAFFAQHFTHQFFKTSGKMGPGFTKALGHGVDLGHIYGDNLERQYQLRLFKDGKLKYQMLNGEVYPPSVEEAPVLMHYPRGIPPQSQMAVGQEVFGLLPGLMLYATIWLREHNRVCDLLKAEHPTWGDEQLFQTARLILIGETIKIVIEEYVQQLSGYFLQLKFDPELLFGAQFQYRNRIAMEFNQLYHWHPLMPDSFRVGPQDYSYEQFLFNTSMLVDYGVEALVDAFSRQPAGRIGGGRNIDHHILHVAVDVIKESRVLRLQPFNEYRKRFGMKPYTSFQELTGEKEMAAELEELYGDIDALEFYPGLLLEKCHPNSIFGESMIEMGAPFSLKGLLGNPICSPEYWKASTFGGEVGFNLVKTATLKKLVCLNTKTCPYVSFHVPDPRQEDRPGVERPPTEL
Sequence of guinea pig Opioid, Kappa 1 Receptor (OpiateK), OPRK1 (gene 100135587) (P41144 whole entry, looked up): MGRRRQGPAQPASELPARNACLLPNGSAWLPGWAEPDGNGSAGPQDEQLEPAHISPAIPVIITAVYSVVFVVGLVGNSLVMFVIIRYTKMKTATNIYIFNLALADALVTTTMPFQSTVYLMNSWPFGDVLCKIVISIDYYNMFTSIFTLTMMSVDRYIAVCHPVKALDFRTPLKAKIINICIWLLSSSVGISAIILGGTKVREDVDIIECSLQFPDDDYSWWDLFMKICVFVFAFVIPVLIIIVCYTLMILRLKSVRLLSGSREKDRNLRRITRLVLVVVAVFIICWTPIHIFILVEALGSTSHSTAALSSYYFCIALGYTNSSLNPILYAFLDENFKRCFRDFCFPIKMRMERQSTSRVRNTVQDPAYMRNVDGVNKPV
Sequence of human Serotonin, 5-Hydroxytryptamine Receptor 5A (5HT5A), HTR5A (gene 3361) (P47898 whole entry, looked up): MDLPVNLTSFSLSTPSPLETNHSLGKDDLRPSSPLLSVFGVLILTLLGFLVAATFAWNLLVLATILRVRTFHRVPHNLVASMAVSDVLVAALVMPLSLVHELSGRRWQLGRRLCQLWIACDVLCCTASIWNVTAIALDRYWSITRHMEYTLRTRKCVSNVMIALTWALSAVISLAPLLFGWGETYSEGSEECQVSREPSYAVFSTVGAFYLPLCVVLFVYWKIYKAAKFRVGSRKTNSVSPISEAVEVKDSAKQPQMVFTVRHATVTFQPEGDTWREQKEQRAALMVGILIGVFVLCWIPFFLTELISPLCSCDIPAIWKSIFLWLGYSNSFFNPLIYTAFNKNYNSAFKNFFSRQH
Sequence of human Adenosine A1 Receptor (AdoRA1), ADORA1 (gene 134) (P30542 whole entry, looked up): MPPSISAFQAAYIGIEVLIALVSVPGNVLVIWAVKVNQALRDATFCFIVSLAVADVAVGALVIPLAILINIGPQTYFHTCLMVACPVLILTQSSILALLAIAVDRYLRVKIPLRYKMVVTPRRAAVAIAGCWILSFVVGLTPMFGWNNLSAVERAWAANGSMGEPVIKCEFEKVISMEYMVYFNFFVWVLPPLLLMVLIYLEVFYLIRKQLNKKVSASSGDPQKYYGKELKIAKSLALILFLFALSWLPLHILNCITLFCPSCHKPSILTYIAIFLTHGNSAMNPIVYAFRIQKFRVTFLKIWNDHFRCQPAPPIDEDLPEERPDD
Sequence of human Serotonin, 5-Hydroxytryptamine Receptor 2A (5HT2A), HTR2A (gene 3356) (P28223 whole entry, looked up): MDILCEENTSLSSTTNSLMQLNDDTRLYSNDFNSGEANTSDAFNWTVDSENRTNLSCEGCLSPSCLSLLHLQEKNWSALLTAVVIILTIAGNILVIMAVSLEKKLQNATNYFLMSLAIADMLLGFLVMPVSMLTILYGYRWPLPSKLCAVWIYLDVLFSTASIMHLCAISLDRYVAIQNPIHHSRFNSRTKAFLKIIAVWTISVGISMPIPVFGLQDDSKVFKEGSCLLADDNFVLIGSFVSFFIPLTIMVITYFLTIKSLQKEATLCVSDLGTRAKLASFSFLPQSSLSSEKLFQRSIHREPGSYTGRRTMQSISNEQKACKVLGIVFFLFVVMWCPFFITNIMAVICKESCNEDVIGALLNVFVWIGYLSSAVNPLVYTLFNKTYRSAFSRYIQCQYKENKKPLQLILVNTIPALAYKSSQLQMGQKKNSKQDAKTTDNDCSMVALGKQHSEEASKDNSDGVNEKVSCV
Sequence of human Adenosine A2a Receptor (AdoRA2a), ADORA2A (gene 135) (P29274 whole entry, looked up): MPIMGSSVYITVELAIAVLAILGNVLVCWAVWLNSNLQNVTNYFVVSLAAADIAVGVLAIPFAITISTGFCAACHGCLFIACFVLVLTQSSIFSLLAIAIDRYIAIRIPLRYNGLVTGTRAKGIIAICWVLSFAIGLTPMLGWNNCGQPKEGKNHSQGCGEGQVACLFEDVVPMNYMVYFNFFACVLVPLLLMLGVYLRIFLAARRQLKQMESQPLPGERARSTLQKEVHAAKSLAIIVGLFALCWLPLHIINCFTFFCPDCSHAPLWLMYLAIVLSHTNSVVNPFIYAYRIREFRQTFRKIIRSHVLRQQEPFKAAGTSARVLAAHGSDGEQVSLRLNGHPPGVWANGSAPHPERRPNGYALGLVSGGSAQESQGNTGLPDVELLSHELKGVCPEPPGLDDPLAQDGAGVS
Sequence of Adenosine receptor A1 (Bos taurus) (P28190 whole entry, looked up): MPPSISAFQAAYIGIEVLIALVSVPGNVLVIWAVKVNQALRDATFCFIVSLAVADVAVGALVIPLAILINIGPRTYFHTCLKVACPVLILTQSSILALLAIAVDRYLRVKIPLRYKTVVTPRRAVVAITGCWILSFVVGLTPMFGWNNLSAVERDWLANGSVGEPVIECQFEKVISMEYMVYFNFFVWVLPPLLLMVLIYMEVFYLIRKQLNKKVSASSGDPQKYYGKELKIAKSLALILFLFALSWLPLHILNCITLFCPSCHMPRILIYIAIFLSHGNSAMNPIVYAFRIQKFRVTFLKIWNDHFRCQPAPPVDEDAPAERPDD
Sequence of guinea pig Leukotriene D4 Receptor (LTD4), CYSLTR1 (gene 100135514) (Q2NNR5 whole entry, looked up): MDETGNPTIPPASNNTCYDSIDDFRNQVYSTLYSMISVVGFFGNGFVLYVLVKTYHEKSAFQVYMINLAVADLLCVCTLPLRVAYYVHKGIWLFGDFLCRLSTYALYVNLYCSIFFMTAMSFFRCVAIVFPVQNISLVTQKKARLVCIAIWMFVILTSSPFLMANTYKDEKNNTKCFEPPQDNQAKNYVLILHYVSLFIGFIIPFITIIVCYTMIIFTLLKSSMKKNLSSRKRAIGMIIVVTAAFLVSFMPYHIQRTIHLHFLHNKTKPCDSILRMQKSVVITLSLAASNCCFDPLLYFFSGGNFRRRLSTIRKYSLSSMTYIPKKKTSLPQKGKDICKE
Sequence of rat Catechol-O-Methyl Transferase (COMT), Comt (gene 24267) (P22734 whole entry, looked up): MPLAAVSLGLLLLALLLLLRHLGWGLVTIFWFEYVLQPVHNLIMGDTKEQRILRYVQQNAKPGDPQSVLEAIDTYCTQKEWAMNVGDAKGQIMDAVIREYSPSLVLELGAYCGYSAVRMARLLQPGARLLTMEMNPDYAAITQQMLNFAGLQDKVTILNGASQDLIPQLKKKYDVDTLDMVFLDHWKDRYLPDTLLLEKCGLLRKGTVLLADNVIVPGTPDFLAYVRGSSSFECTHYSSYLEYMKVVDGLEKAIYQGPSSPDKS
Sequence of bovine Dopamine Receptor (DR), Non-selective Binding, DRD1 (gene 281125) (Q95136 whole entry, looked up): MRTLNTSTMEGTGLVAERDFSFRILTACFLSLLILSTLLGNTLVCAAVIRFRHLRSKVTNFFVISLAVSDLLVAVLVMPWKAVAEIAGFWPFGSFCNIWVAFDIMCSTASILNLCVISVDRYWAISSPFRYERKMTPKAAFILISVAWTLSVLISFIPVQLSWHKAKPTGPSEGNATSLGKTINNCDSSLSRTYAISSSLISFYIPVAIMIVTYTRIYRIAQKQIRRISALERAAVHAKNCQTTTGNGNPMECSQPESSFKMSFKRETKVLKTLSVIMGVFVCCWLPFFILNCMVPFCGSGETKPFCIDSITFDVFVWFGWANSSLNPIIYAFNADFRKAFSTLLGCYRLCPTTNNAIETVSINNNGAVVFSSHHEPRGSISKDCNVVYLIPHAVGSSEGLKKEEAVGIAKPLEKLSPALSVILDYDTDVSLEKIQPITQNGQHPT

Question: With `CCN(CC)C(=O)c1cc(S(=O)(=O)Cc2ccccc2)c(N2CCC(c3ccccc3)CC2)cc1N(CC)CCN(C)C` as the compound, how does the outcome [1] read?
Answer: inactive

Question: What about the AC50 [2] of the same compound?
Answer: 6.88 µM (active)

Question: And the outcome [3]?
Answer: inactive

Question: What about the outcome [4] of the same compound?
Answer: inactive

Question: What about the AC50 [5] of the same compound?
Answer: 8.55 µM (active)

Question: And the AC50 [6]?
Answer: 12 µM (active)

Question: And the AC50 [7]?
Answer: 4.84 µM (active)

Question: And the AC50 [8]?
Answer: 23.4 µM (active)

Question: What about the AC50 [9] of the same compound?
Answer: 0.971 µM (active)

Question: And the AC50 [10]?
Answer: 6.22 µM (active)

Question: Which results are given for `CCOC(=O)O[C@H](C)OC(=O)c1ccc2c(c1)cc(C(=O)NC1CCN(C(C)C)CC1)n2Cc1cc(-c2ccc(Cl)s2)on1`?
Answer: AC50 [4]: 23.6 µM (active); AC50 [5]: 23.6 µM (active); AC50 [6]: 16.6 µM (active); AC50 [7]: 6.7 µM (active); AC50 [9]: 7.12 µM (active); AC50 [10]: 15.9 µM (active); AC50 [11]: 10.2 µM (active)

Question: Which outcome [8] does the source give for `CCCCCCCC[Si](OCC)(OCC)OCC` here?
Answer: inactive

Question: For `O=C1O[C@H]([C@@H](O)CO)C(O)=C1O`, which AC50 [12] is on record?
Answer: 11.5 µM (active)

Question: With `Cc1cc2c(cc1C(F)(F)F)N(C(=O)Nc1ccc(Oc3cccnc3C)nc1)CC2` as the compound, how does the outcome [6] read?
Answer: inactive

Question: What about the AC50 [7] of the same compound?
Answer: 4.76 µM (active)

Question: What about the AC50 [9] of the same compound?
Answer: 2.91 µM (active)

Question: For `COc1ccc2cc(S(=O)(=O)N[C@H](CC(=O)N[C@H](Cc3ccc(CN4[C@H](C)CCC[C@@H]4C)cc3)C(=O)N(C)C(C)C)c3ccc4c(c3)OCO4)ccc2c1`, which AC50 [13] is on record?
Answer: 37.5 µM (active)

Question: And the AC50 [4]?
Answer: 10.7 µM (active)

Question: And the AC50 [5]?
Answer: 7.94 µM (active)

Question: And the AC50 [6]?
Answer: 5.48 µM (active)

Question: And the outcome [7]?
Answer: inactive

Question: And the AC50 [8]?
Answer: 0.548 µM (active)

Question: Which outcome [5] does the source give for `OC12N=C(c3ccccc3)SC1Cc1cc(Cl)ccc12` (stereo not given) here?
Answer: inactive

Question: Which results are given for `CC[C@H](NC(=O)c1cc(F)ccc1NS(=O)(=O)c1cccc2cccnc12)c1ccccc1`?
Answer: outcome [14]: inactive; AC50 [15]: 0.206 µM (active); outcome [16]: inactive; AC50 [9]: 1.31 µM (active)

Question: For `CC/C(=C(/CC)c1ccc(O)cc1)c1ccc(O)cc1`, which outcome [14] is on record?
Answer: inactive

Question: And the AC50 [16]?
Answer: 5.08 µM (active)

Question: And the outcome [7]?
Answer: inactive

Question: And the AC50 [8]?
Answer: 15.1 µM (active)

Question: And the AC50 [9]?
Answer: 25 µM (active) and 19.5 µM (active)

Question: And the AC50 [10]?
Answer: 4.81 µM (active)

Question: Which outcome [17] does the source give for `Cc1ccc2oc(CN(Cc3ccccc3)C(=O)Nc3c(F)cc(F)cc3F)c(-c3ccc(Cl)cc3)c2c1` here?
Answer: inactive

Question: For `O=c1c(-c2ccc(O)cc2)coc2cc(O)cc(O)c12`, which outcome [14] is on record?
Answer: inactive

Question: And the AC50 [3]?
Answer: 18.9 µM (active)

Question: What about the outcome [10] of the same compound?
Answer: inactive

Question: And the AC50 [11]?
Answer: 6.03 µM (active)

Question: Which outcome [13] does the source give for `O=C(O)Cn1c(=O)n(Cc2ccc(Br)cc2F)c(=O)c2ccc(Cl)cc21` here?
Answer: inactive
